Assay outcomes as filed in PubChem BioAssay.
Rows were chosen to be rich in hits. Some 21% of all compounds tested hit in one or more screens of this group.
DT40 TDP1 no CPT: qHTS for Inhibitors of human tyrosyl-DNA phosphodiesterase 1 (TDP1): qHTS in cells in absence of CPT; DT40 Tdp1-/- hTDP1 cells, no CPT, ATP luminescence, 48 h; Potency, µM (highest dose often 46.2 µM), for inactives: at the highest dose activity change, negative = growth inhibition, actives largely listed as inhibitors; 420,000 compounds, 15% hits; also: potency is read from the fitted curve at half-maximal effect; % is scaled to controls: 0 for no effect and ±100 for the full control effect; nearly all actives have a fitted effect of over 55% in size
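Cells were dispensed at 400 per well, compounds added by pin tool, plates incubated ≥48 hr at 37 °C, then CellTiter-Glo added for 30 min at room temperature before luminescence reading. Line: DT40 Tdp1-/- complemented with hTDP1; camptothecin omitted.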
DRD3 agonist: activates the human D3 dopamine receptor; 410,000 compounds, 0.58% hits; P35462; D3R DiscoveRx beta-arrestin cells, luminescence, 90 min; max activation, %; AID 652048; in the data active = max activation above about 30%; also: 0% is about no effect
Target sequence (P35462 whole entry, looked up): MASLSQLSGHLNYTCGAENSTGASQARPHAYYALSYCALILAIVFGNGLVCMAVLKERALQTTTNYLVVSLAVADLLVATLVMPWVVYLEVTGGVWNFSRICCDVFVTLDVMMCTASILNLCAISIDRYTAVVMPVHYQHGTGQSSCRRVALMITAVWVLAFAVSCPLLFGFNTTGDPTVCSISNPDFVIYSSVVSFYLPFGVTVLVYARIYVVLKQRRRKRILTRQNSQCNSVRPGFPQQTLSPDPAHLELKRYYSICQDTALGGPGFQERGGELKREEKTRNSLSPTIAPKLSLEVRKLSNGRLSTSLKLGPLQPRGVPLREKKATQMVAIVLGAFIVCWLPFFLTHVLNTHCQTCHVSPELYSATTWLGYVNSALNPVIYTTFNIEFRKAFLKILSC
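Cells at 1500/well, incubated overnight, then treated with pinned compounds (dopamine as control) for 90 min at 37 degrees C. DiscoveRx reagent added for 30 - 60 minutes at room temperature; luminescence read.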
DRD3 antagonist: D3 dopamine receptor (human) antagonism | D3R cells, DiscoveRx beta-arrestin luminescence, antagonist mode; stronger effect = lower value | max response, negative = inhibition, % | 360,000 compounds, 2.5% hits | AID 652054; in the data active = max response below about -50%; inconclusive = no clear call, values can overlap the other calls; also: % is scaled to controls: 0 for no effect and ±100 for the full control effect
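Cells plated overnight at 1500 cells/well, then exposed to library compounds with dopamine controls for 90 minutes at 37 degrees C. DiscoveRx reagent added for 30–60 minutes at room temperature; luminescence read, quantitative HTS format.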
IL1B secr inh: blocks inflammasome-driven IL-1 beta release; THP-1 LPS/ATP IL-1B secretion, AlphaLISA, 16 h; stronger effect = lower value; activity change, % at 57.5 µM; 360,000 compounds, 4.7% hits; AID 743279; in the data active = activity change below about -50%; inconclusive = mostly about -30% to -49%; also: % is scaled to controls: 0 for no effect and ±100 for the full control effect
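Secreted IL-1B measured by AlphaLISA bead assay after 16 h compound exposure of THP-1 cells; compounds (final up to 57.5 uM) added 1 h before LPS (250 ng/mL) and ATP (1.25 mM) stimulation; lower signal means less secretion.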
TDP1 cell CPT: DT40-hTDP1 cell growth loss with CPT; chicken DT40 Tdp1-/-;hTDP1 cells + 20 nM CPT, ATP luminescence, 48 h; Potency, µM (top dose mostly 46.2 µM), inactives show at the highest dose activity change, negative = growth inhibition, usual class: inhibitors; 420,000 compounds, 12% hits; also: potency is read from the fitted curve at half-maximal effect; % is scaled to controls: 0 for no effect and ±100 for the full control effect; nearly all actives have a fitted effect of over 55% in size
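Chicken DT40 Tdp1-/- cells complemented with human TDP1, 400 cells/well, exposed to compounds plus 20 nM camptothecin for at least 48 h at 37 C; viability read as ATP content by CellTiter-Glo luminescence.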
ClpP mod: qHTS Assay for Activators of ClpP. purified B. subtilis ClpP, FRET peptide cleavage, 20 min. Potency, µM (series often up to 57.5 µM), without a hit: at the top dose activity change, negative = active. ATP-dependent Clp protease proteolytic subunit (Bacillus subtilis (strain 168)), P80244. AID 651965, 2013. 340,000 compounds, 1.9% hits; active = well fitted falling curve with a large enough effect; inconclusive = small, poorly fitted or top-dose-only effect; inactive = no such curve, though single readings can be large or run the other way; also: potency is read from the fitted curve at half-maximal effect; the source files actives as falling curves though it sought activators and does not explain the sign; nearly all actives have a fitted effect of over 65% in size
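FRET quenching reversal measured ClpP activation: 10 microg/mL B. subtilis ClpP at pH 8 with the FRET-FV decapeptide, read at 430 nm after 320 nm excitation. The 20-min minus 0-min signal was scaled between DMSO/no-enzyme wells and ADEP (5.8 microM final).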
Numbers without * were called inactive; ? = inconclusive; . = no result shown. Unless noted, calls follow the shape of the dose curve; as a rule, active = well fitted inhibition curve with a large enough effect; inconclusive = small, poorly fitted or top-dose-only effect; inactive = flat fitted curve, though single readings scatter.

SMILES | DT40 TDP1 no CPT | DRD3 agonist | DRD3 antagonist | IL1B secr inh | TDP1 cell CPT | ClpP mod
Clc1ccc(C2Nc3cccc4cccc(c34)N2)cc1Cl | ? | -3.9 | -8.8 | 9.2 | ? | 0.8%
O=C(O)CCc1ccc(-c2ccc(F)cc2)n1CC1CCCO1 (stereo not drawn) | 6.0% | -0.2 | -21.1 | 33.3 | 9.6% | 22.4µM*
CC(CC(=O)Nc1ccc(Cl)c([N+](=O)[O-])c1)c1ccccc1 (stereo not drawn) | ? | -16.3 | -57.4* | -90.5* | ? | -1.2%
COC(=O)Cc1ccc(NC(=O)c2ccccc2Br)cc1 | -7.1% | 0.2 | -0.2 | -3.9 | 11.2% | .
C[C@@H]1CCCCO[C@H](CN(C)C(=O)Cc2ccccc2)[C@H](C)CN([C@@H](C)CO)C(=O)c2cc(NC(=O)Nc3ccc(F)cc3)ccc2O1 | -23.2% | -10.6 | 9.4 | -29.4 | 23.1µM* | -2.8%
COc1cccc(-c2ncn(CCc3ccccc3OC)c2C(C)C)c1 | 5.8µM* | 5.5 | 15.1 | -10.3 | 7.31µM* | 0.9%
Oc1cc(NCc2cccnc2)ccc1-c1nc2ccccc2o1 | ? | 2.1 | -25.3 | -5.7 | ? | 35.5µM*
COC(=O)c1ccn(CSc2cc(Cl)ccc2Cl)n1 | -0.6% | -3.6 | -4.8 | -28.1 | -21.7% | 0.1%
Cc1cccc(C)c1NCc1nnc(SCC(=O)Nc2nc(-c3ccccc3)cs2)n1-c1ccccc1 | 2.31µM* | -3.3 | 10.3 | 24.5 | 2.06µM* | ?
COc1ccccc1N1CCN(CC(O)COCc2cccs2)CC1 (stereo not drawn) | 8.6% | -3.0 | -61.5* | 45.3 | -4.4% | -0.4%
Cc1ccc2[nH]c(=O)c(CN(CCO)C(=O)NCc3ccccc3)cc2c1 | -24.6% | 5.7 | 24.4 | 6.7 | -20.2% | -21.2%
Cc1cccc(N2CCN(C(=O)C3CCN(S(=O)(=O)c4cccnc4)CC3)CC2)c1C | 16.4µM* | -2.4 | -6.4 | 21.3 | 18.4µM* | 0.5%
CCc1ccc(NC(=S)N(Cc2ccccc2)Cc2ccccn2)cc1 | 4.61µM* | -4.1 | -10.1 | -60.1* | 11.6µM* | -0.3%
O=C(C1CCN(c2nc3ccccc3[nH]2)CC1)N1CCN(c2ccccc2)CC1 | ? | 0.5 | . | . | ? | -0.2%
Cc1[nH]n(-c2ccccc2)c(=O)c1C(c1ccc(C(=O)O)cc1)c1c(C)[nH]n(-c2ccccc2)c1=O | ? | -11.1 | -9.2 | -0.5 | ? | 1.0%
CC(C)(C)OC(=O)N1CCC(C(=O)Nc2cccc(C(=O)N3CCCCC3)c2)CC1 | -3.7% | -67.2 | ? | -4.3 | -15.8% | 1.2%
O=S(=O)(N1CCCCC1)N1CCN(CC(O)COc2ccc3cc(Br)ccc3c2)CC1 (stereo not drawn) | 11.2µM* | -24.5 | -0.8 | -52.4* | 11.2µM* | 1.3%
Fc1ccc(Nc2nnc(-c3ccncc3)s2)cc1Cl | -26.2% | -1.8 | -1.3 | -28.3 | -23.8% | -11.2%
CCNc1ncc2nc(-c3cccs3)c(=O)n(-c3ccc(OC)cc3)c2n1 | ? | . | . | . | -15.1% | .
CCC1CN(C(=O)N2CCC(C(=O)NCc3cccc(F)c3)CC2)c2cc(C)ccc2O1 (stereo not drawn) | 16.4µM* | 7.8 | . | . | 20.6µM* | -1.0%
Cc1ccc(CNC(=O)C2CCCCN2S(=O)(=O)c2ccc(F)cc2)cc1 (stereo not drawn) | 25.9µM* | -11.7 | . | . | 13µM* | -2.6%
CC1(C)CC(=O)C(C(C2=C(O)CC(C)(C)CC2=O)c2cccc(O)c2)C(=O)C1 (stereo not drawn) | 0.0% | -5.5 | 21.3 | 13.2 | -15.6% | 0.3%
